{"source": "PubChem BioAssay", "key": {"[1]": {"molecular_target": "Nuclear receptor coactivator 3 (Homo sapiens) (UniProt Q9Y6Q9)", "sequence (Q9Y6Q9 whole entry, looked up, the tested form may be a part)": "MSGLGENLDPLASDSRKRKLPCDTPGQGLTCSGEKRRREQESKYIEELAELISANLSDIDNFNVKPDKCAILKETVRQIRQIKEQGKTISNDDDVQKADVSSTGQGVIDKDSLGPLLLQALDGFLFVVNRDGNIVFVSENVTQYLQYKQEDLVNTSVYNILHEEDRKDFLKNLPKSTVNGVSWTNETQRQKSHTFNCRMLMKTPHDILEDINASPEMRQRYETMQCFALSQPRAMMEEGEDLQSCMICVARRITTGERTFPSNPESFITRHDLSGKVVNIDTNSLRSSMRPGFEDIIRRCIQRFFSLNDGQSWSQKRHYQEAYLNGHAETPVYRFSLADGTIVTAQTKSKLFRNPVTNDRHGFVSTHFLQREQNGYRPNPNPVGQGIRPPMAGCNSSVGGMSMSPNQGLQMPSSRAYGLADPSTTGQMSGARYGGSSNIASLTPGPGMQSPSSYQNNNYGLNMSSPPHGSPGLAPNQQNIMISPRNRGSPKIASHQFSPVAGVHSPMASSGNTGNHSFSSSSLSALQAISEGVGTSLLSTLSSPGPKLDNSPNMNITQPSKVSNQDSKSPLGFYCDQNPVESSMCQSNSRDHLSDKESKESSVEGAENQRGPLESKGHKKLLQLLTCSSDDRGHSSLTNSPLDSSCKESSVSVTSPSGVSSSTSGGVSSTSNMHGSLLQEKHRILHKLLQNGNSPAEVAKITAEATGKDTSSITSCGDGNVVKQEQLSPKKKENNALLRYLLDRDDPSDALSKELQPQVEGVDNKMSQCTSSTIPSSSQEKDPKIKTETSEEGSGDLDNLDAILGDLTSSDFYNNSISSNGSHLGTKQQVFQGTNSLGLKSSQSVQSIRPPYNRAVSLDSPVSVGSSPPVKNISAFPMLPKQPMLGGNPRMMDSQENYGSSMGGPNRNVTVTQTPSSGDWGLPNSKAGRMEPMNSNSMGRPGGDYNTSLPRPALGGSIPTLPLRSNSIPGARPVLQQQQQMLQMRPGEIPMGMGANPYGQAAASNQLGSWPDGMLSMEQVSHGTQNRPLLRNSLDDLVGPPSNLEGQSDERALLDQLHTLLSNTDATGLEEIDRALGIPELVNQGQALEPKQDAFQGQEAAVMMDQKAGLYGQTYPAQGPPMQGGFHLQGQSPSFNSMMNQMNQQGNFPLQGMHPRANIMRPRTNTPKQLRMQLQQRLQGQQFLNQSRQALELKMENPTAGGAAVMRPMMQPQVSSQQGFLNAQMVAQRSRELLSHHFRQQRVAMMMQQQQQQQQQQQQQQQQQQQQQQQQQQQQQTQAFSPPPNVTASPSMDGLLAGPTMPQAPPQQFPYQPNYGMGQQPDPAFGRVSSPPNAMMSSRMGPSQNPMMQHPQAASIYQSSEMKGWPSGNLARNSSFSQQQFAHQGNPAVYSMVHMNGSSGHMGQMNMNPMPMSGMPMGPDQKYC", "test": "SRC3 coactivator transcriptional activity inhibitors, confirmation, cell-based, luminescence, quadruplicate (AID 588792);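 further: 0% = DMSO treated cells and 100% = gossypol at 36 µM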", "details": "HEK293 GAL4-SRC3 luciferase reporter, at 3.6 µM, hits give high values"}, "[2]": {"tested_on": "transactivating tegument protein VP16 (Human herpesvirus 1), Gal4-VP16 luciferase reporter", "test": "VP16 transactivation inhibitors, counter-screen for SRC3 inhibitor project, cell-based, luminescence, high throughput (AID 588794; in the data active means inhibition above about 30%)", "details": "mammalian cells, VP16-driven luciferase reporter luminescence; at 3.6 µM; hits give high values"}}, "note": "A number with no mark means an inactive call. The source made the active and inactive calls.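 How the source made its calls, unless noted: active means mean inhibition over 43.08%, the solvent-only control mean plus 3 SD; inactive means the rest.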"}
{"smiles": "CCOC(=O)c1c(-c2ccccc2)nnn1-c1nc(OCC)nc(N2CCCCC2)n1", "values": [{"measurement": "inhibition", "setting": "[1]", "value": -15.5, "unit": "%"}, {"measurement": "inhibition", "setting": "[2]", "value": 0.51, "unit": "%"}]}
{"smiles": "Cc1ccc(NC2=C/C(=N/S(=O)(=O)c3cccs3)c3ccccc3C2=O)cc1", "values": [{"measurement": "inhibition", "setting": "[1]", "value": "85% (active)"}, {"measurement": "inhibition", "setting": "[2]", "value": "82% (active)"}]}
{"smiles": "O=C(CCl)NC1CCCc2ccccc21", "note": "(centres undefined)", "values": [{"measurement": "inhibition", "setting": "[1]", "value": 1.81, "unit": "%"}, {"measurement": "inhibition", "setting": "[2]", "value": -5.4, "unit": "%"}]}
{"smiles": "O=C(Nc1cccc(S(=O)(=O)N2CCCCC2)c1)c1ccc(S(=O)(=O)C(F)F)cc1", "values": [{"measurement": "inhibition", "setting": "[1]", "value": 3.35, "unit": "%"}, {"measurement": "inhibition", "setting": "[2]", "value": 14.9, "unit": "%"}]}
{"smiles": "Cc1ccc2c(c1)/C(=C/c1ccc(F)cc1)C(=O)N2", "values": [{"measurement": "inhibition", "setting": "[1]", "value": 7.93, "unit": "%"}, {"measurement": "inhibition", "setting": "[2]", "value": -3.06, "unit": "%"}]}
{"smiles": "COc1ccc(-c2cc(C(=O)NNC(=S)NC(=O)c3c(-c4ccccc4)noc3C)[nH]n2)cc1", "values": [{"measurement": "inhibition", "setting": "[1]", "value": 6.16, "unit": "%"}, {"measurement": "inhibition", "setting": "[2]", "value": -3.86, "unit": "%"}]}
{"smiles": "CC(=O)c1c(C)[nH]c(C(=O)Nc2ccc(Cl)c(S(=O)(=O)N3CCOCC3)c2)c1C", "values": [{"measurement": "inhibition", "setting": "[1]", "value": 18.6, "unit": "%"}, {"measurement": "inhibition", "setting": "[2]", "value": -16.6, "unit": "%"}]}
{"smiles": "COc1cc(C(=O)NC2CCCc3c2cnn3-c2ccccc2F)cc(OC)c1OC", "note": "(centres undefined)", "values": [{"measurement": "inhibition", "setting": "[1]", "value": 2.41, "unit": "%"}, {"measurement": "inhibition", "setting": "[2]", "value": 21, "unit": "%"}]}
{"smiles": "Cc1ncoc1C(=O)NC1CCCc2c1cnn2-c1ccc(C(C)(C)C)cc1", "note": "(centres undefined)", "values": [{"measurement": "inhibition", "setting": "[1]", "value": -0.26, "unit": "%"}, {"measurement": "inhibition", "setting": "[2]", "value": "41.8% (active)"}]}
{"smiles": "COc1ccc(Oc2ccc(/C=C/C(=O)c3ccc(O)cc3)cc2[N+](=O)[O-])cc1", "values": [{"measurement": "inhibition", "setting": "[1]", "value": -5.49, "unit": "%"}, {"measurement": "inhibition", "setting": "[2]", "value": -5.56, "unit": "%"}]}
{"smiles": "CC1CN(Cc2ccccc2)c2nc3c(c(=O)n(CC(N)=O)c(=O)n3C)n2C1", "note": "(centres undefined)", "values": [{"measurement": "inhibition", "setting": "[1]", "value": 0.26, "unit": "%"}, {"measurement": "inhibition", "setting": "[2]", "value": -4.77, "unit": "%"}]}
{"smiles": "CCOC(=O)CCCCC1C(CCCC(=O)OCC)C=NN1C", "note": "(centres undefined)", "values": [{"measurement": "inhibition", "setting": "[1]", "value": -16, "unit": "%"}, {"measurement": "inhibition", "setting": "[2]", "value": -3.48, "unit": "%"}]}
